Source: PubChem BioAssay (National Center for Advancing Translational Sciences (NCATS))
12-hLO inh: 12-hLO (ALOX12) enzyme inhibition | hit rate 0.12% among 150,000 | purified 12-hLO, xylenol orange hydroperoxide absorbance | Potency, µM (doses to about 57.1 µM), for inactives: at the top dose activity change, negative = inhibition, hits mostly inhibitors; note: potency is the fitted concentration of half-maximal effect; nearly all actives have a fitted effect of over 55% in size
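Purified human 12hLO (150 nM), preincubated 15 min with compound, then 40 uM arachidonic acid for 30 min, room temperature, Hepes pH 7.0 with 0.01% Triton X-100. Hydroperoxide detected by ferrous iron/xylenol orange; 573/405 nm absorbance ratio gives reaction progress.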
IMPase cell inh: cell-permeable inhibitors of inositol monophosphatase (IMPase); P97697; CHO-M1 cells, IP1 accumulation, HTRF TR-FRET ratio; AID 901; inhibition (IP1 accumulation), % at 46.1 µM; 120,000 tested, under 10 active; active = well fitted curve in the direction sought with a large enough effect in the signal ratio, not every such curve was filed as active; inconclusive = small, poorly fitted or top-dose-only effect, or a change in a side signal; inactive = no such curve, though single readings can be large or run the other way; the % refers to the signal ratio;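 note: cells stimulated with carbachol in lithium chloride buffer; plate controls were DMSO basal wells for no effect and reference inhibitor wells for full effect; higher means more IMPase inhibition seen as more IP1 and lower FRET ratio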
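CHO-M1 cells (CHO stably expressing M1 receptor), compound up to 46 uM final, stimulated with carbachol (50 uM as added) in buffer with 50mM LiCl, pH 7.4, 30 min at 37C. Cytosolic IP1 read by TR-FRET; AC50 from Hill fits.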
ALOX15B inhib: 15-hLO-2 (ALOX15B) enzyme inhibition; hit rate 0.56% among 110,000; purified 15hLO-2, xylenol orange hydroperoxide absorbance; AID 881; Potency, µM (doses to about 57.1 µM), without a hit: at the highest dose activity change, negative = inhibition, usual class: inhibitors; note: potency is the fitted concentration of half-maximal effect; nearly all actives have a fitted effect of over 60% in size
Target sequence (O15296 whole entry, looked up): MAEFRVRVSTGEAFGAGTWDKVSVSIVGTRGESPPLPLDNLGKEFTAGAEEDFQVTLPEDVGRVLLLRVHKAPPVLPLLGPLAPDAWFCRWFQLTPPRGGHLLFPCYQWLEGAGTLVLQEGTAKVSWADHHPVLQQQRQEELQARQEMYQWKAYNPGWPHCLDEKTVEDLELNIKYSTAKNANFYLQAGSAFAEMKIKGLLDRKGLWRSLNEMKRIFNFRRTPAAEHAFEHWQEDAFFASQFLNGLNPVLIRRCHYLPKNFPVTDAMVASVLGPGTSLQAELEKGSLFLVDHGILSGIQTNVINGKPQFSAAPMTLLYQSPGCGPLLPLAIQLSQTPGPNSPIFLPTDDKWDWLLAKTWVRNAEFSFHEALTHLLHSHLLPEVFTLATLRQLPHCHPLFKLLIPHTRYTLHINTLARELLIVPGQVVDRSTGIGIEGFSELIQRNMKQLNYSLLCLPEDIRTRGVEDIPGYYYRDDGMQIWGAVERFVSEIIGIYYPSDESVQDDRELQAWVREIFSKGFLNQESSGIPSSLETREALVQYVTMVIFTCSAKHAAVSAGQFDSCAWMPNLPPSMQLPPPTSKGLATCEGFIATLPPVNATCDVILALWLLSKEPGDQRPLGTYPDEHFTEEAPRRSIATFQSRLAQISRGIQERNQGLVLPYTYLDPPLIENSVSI
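Enzyme 50 nM, AA 45 uM, 25 mM Hepes pH 7.5 + 0.01% Triton X-100; cpd preinc 15 min RT, rxn 90 min RT; stop/detect with 200 uM XO + 300 uM Fe(II) in 50 mM H2SO4, 30 min; A573/A405.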
* = called active by the depositor; [ ] = remark or other dose. Many of the other results were omitted from the sample, so hits are more common in it than they were. Unless noted, calls come from the whole dose curve; as a rule, active = well fitted curve in the direction sought with a large enough effect; inconclusive = small, poorly fitted or top-dose-only effect, or another doubt; inactive = no such curve, though single readings can be large; an effect the other way counts as inactive or inconclusive. Unless noted, % is set by controls: 0 for no effect and ±100 for the full control effect.

COc1ccc(CCNC(=S)Nc2cc(C)ccc2C)cc1 was read as 12-hLO inh 7.94µM*, IMPase cell inh 0.9 and ALOX15B inhib 25.1µM*.
For CC(C)(C)c1cc(/C=C(\C#N)C(N)=S)cc(C(C)(C)C)c1O the results were 12-hLO inh -23.5%, IMPase cell inh 10.7 and ALOX15B inhib 12.6µM*.
For O=C1NC2(CCCCC2)NN1c1ccccc1 the results were 12-hLO inh 3.98µM*, IMPase cell inh -6.1 and ALOX15B inhib inconclusive.
COc1ccccc1/C=C\C=N\n1c(C2CCCCC2)n[nH]c1=S was read as 12-hLO inh -9.2%, IMPase cell inh 5.3 and ALOX15B inhib 12.6µM*.
Screening S=C(NCc1ccco1)Nc1ccc(Cl)c(Cl)c1 returned 12-hLO inh 17.8µM*, IMPase cell inh -17.7 and ALOX15B inhib inconclusive.
CN(C)c1oc(-c2ccc(OCc3ccc(Cl)cc3)cc2)nc1C#N was read as 12-hLO inh -1.4%, IMPase cell inh -7.0 and ALOX15B inhib 0.2%.
`Cc1cccc(NC(=O)c2c(C)cc(=O)oc2C)n1` gave 12-hLO inh -2.2%, IMPase cell inh 8.6 and ALOX15B inhib 3.7%.
`COc1ccc(NC(=O)c2cncc(Br)c2)c(S(=O)(=O)N2CCOCC2)c1` gave 12-hLO inh 1.4%, IMPase cell inh 0.3 and ALOX15B inhib 11.2%.
For COc1ccc(S(=O)(=O)N(C(C)=O)c2ccc3oc(=O)sc3c2)cc1 the results were 12-hLO inh 8.91µM*, IMPase cell inh 8.4 and ALOX15B inhib -23.3%.
Screening O=C(Nc1ccc(N2CCCC2)c(Cl)c1)c1ccc(Br)o1 returned 12-hLO inh 0.6%, IMPase cell inh 4.6 and ALOX15B inhib -20.5%.
Cc1ccc(-c2cc(-c3ccc(C)o3)nc(N)c2C#N)cc1 was read as 12-hLO inh 15.8µM*, IMPase cell inh -3.4 and ALOX15B inhib inconclusive.
CCOc1ccc(S(=O)(=O)N(C(C)=O)c2ccc3oc(C)c(C(=O)OC)c3c2)cc1 was read as IMPase cell inh 29.7.
For Cc1ccc(C2SCC(C(=O)O)N2C(=O)c2ccc(F)cc2)cc1 (configuration not stated) the results were 12-hLO inh -2.9%.
CSc1nncc(/C(C)=N\Nc2cccc(C)c2)n1 was read as 12-hLO inh -12.7%, IMPase cell inh 7.1 and ALOX15B inhib 3.16µM*.
`Clc1ncnc2scc(-c3ccc(Br)cc3)c12` gave 12-hLO inh -1.6%.
Screening COc1ccc(CNC(=S)Nc2cc(C)ccc2C)cc1 returned 12-hLO inh -15.1%, IMPase cell inh 11.6 and ALOX15B inhib inconclusive.
For CSc1nncc(/C(C)=N\Nc2ccccc2)n1 the results were 12-hLO inh -22.0%, IMPase cell inh 3.7 and ALOX15B inhib inconclusive.
`COc1ccc(C2CC(c3ccccc3)=NN2C(=O)CSc2ncccn2)cc1` (configuration not stated) gave 12-hLO inh -2.7%.
`COc1ccc(CCNC(=S)Nc2cccc(C)c2C)cc1` gave 12-hLO inh inconclusive, IMPase cell inh 8.5 and ALOX15B inhib 25.1µM*.
`Cc1ccc(-c2cc(-c3ccc4c(c3)OCO4)c(C#N)c(N)n2)o1` gave 12-hLO inh inconclusive, IMPase cell inh -1.8 and ALOX15B inhib inconclusive.
`CC12CC3(C)CC(C)(C1)CC(C(=O)NC(=S)N1CCOCC1)(C2)C3` gave 12-hLO inh inconclusive, IMPase cell inh 1.8 and ALOX15B inhib inconclusive.
Screening CCOC(=O)C(NC(=O)c1cccc(Cl)c1)(OCc1ccccc1)C(F)(F)F (configuration not stated) returned 12-hLO inh 1.4%.
Cc1cc(S(=O)(=O)NCCN(C)C)c(C)s1 was read as 12-hLO inh -1.0%, IMPase cell inh 3.7 and ALOX15B inhib inconclusive.
`CCOc1cc(-c2cc(-c3ccc(C)o3)nc(N)c2C#N)ccc1O` gave 12-hLO inh -10.7%, IMPase cell inh -3.8 and ALOX15B inhib inconclusive.
For CC12CC3CC(C)(C1)CC(C(=O)NC(=S)N1CCCCC1)(C3)C2 the results were 12-hLO inh 15.8µM*, IMPase cell inh 0.1 and ALOX15B inhib inconclusive.
Screening Cc1cc(C)n(C(=O)c2ccc([N+](=O)[O-])cc2[N+](=O)[O-])n1 returned 12-hLO inh 3.4%.
COc1ccc(CCc2nc(C)ccc2O)cc1 was read as 12-hLO inh 0.0%, IMPase cell inh -3.9 and ALOX15B inhib -0.3%.
For CC(C)(C)NC(=S)Nc1ccc(Nc2ccccc2)cc1 the results were 12-hLO inh inconclusive, IMPase cell inh 4.9 and ALOX15B inhib 15.8µM*.
Screening [C-]#[N+]/C(C#N)=C\c1cc(C(C)(C)C)c(O)c(C(C)(C)C)c1 returned 12-hLO inh -29.0% and ALOX15B inhib 8.6%.
Screening Cc1ccc(-c2cc(-c3ccc(Cl)cc3)c(C#N)c(N)n2)o1 returned 12-hLO inh 11.2µM*, IMPase cell inh 1.5 and ALOX15B inhib 6.31µM*.
Screening CCOC(=O)Cn1nc(-c2ccc(C)cc2)ccc1=O returned 12-hLO inh -1.2%, IMPase cell inh -1.2 and ALOX15B inhib -1.7%.
For CCOC(=O)Cc1csc(NC(=O)NC2(C(F)(F)F)Oc3ccc(Cl)cc3O2)n1 (configuration not stated) the results were 12-hLO inh -25.3%, IMPase cell inh -1.9 and ALOX15B inhib inconclusive.
For CCOC(=O)Cc1csc(NC(=O)NC2(C(F)(F)F)Oc3cc(Cl)c(Cl)cc3O2)n1 the results were 12-hLO inh inconclusive, IMPase cell inh -2.4 and ALOX15B inhib 10µM*.
`S=C(NCc1ccco1)Nc1cccc(Cl)c1` gave 12-hLO inh -4.7%, IMPase cell inh 5.8 and ALOX15B inhib -12.9%.
Screening CC(=O)c1ccc(NC(=S)N2CCCC(CO)C2)cc1 (configuration not stated) returned 12-hLO inh 0.5% and IMPase cell inh -0.2.
Screening COc1ccccc1/C=C/C=N/n1c(-c2ccc(C)cc2)n[nH]c1=S returned 12-hLO inh 1.6%.
COc1ccc(CNC(=S)Nc2ccccc2C)cc1 was read as 12-hLO inh -8.2%, IMPase cell inh inconclusive and ALOX15B inhib -23.1%.
Screening Cn1cccc1/C=N/n1c(-c2ccccc2)n[nH]c1=S returned 12-hLO inh 0.4%, IMPase cell inh -0.9 and ALOX15B inhib -12.8%.
`O=C1NC2(CCCCC2)C(=O)N1c1ccccc1` gave 12-hLO inh 1.1%, IMPase cell inh -7.6 and ALOX15B inhib -10.8%.
CCOc1ccccc1NC(=S)Nc1ccccc1F was read as 12-hLO inh -11.9%, IMPase cell inh -1.5[1.84 µM] and ALOX15B inhib 1.2%[11.4 µM].
For CCCCc1ccc(C2C(C#N)=C(N)SC(N)=C2C#N)s1 the results were 12-hLO inh inconclusive, IMPase cell inh inconclusive and ALOX15B inhib 12.6µM*.
`CC(C)(C)NC(=S)Nc1ccc(Br)cc1` gave 12-hLO inh -26.5%, IMPase cell inh 1.2 and ALOX15B inhib -29.6%.
CCOc1ccccc1NC(=S)Nc1ncccc1C was read as 12-hLO inh 20µM* and IMPase cell inh 3.3.
O=c1c2c(nc3n1CCCCC3)sc1c(O)c(Br)ccc12 was read as 12-hLO inh -8.7%, IMPase cell inh 1.5 and ALOX15B inhib -15.7%.
For CCOc1ccc(C2C(C#N)=C(N)SC(N)=C2C#N)c(OCC)c1 the results were 12-hLO inh -9.4%, IMPase cell inh inconclusive and ALOX15B inhib -20.8%[11.4 µM].
